Compounds without any hit were thinned out: in the full panel of roughly 79,000, 15% have a hit. The source made the active and inactive calls. No stated cut-off is given here; in the data, active means growth inhibition above about 70%; inactive means the rest.
How the values were obtained:
[1] = NCI Yeast Anticancer Drug Screen. Data for the rad52 strain (AID 147);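 further: 0% = growth of vehicle-treated control cultures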; conditions: S. cerevisiae rad52 mutant growth inhibition, hits give high values
How it was run: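 Yeast strain carrying a DNA damage repair alteration was exposed to test compounds. Growth inhibition was measured relative to vehicle-treated controls.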

[2] = NCI Yeast Anticancer Drug Screen. Data for the wt1 strain (AID 149);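 further: 0% = growth of vehicle-treated wt1 cultures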; conditions: S. cerevisiae wt1 strain (SPY 50644) growth inhibition, hits give high values
How it was run: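 Using yeast strain wt1, compound-induced growth inhibition was determined against vehicle-treated cultures.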

[3] = NCI Yeast Anticancer Drug Screen. Data for the rad50EPP+ strain (AID 151);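 further: 0% = growth of vehicle-treated control cultures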; conditions: S. cerevisiae rad50 mutant strain, hits give high values
How it was run: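 Yeast strain carrying rad50 alteration (rad50EPP+) exposed to compounds; growth inhibition measured relative to vehicle-treated controls.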

[4] = NCI Yeast Anticancer Drug Screen. Data for the mgt1 strain (AID 153); conditions: S. cerevisiae mgt1 mutant growth inhibition, hits give high values
How it was run: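 Yeast mgt1 strain (DNA repair/cell-cycle alteration panel) exposed to compounds; growth inhibition measured relative to vehicle-treated controls.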

[5] = NCI Yeast Anticancer Drug Screen. Data for the rad50 strain (AID 155);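 further: 0% = growth of vehicle-only cultures of the same strain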; conditions: S. cerevisiae rad50 strain growth inhibition, hits give high values
How it was run: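 Relative growth inhibition (compound vs vehicle) was measured in yeast with a defined repair-gene alteration.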

[6] = NCI Yeast Anticancer Drug Screen. Data for the mec2-1 strain (AID 157); conditions: S. cerevisiae mec2-1 strain, hits give high values
How it was run: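 mec2-1 yeast strain, carrying an alteration in DNA damage repair or cell cycle control, was exposed to compounds; growth inhibition was measured relative to vehicle-treated controls.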

[7] = NCI Yeast Anticancer Drug Screen. Data for the rad14 strain (AID 159);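 further: 0% = growth of vehicle-treated control cultures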; conditions: S. cerevisiae rad14 strain growth inhibition, hits give high values
How it was run: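 Screen for anticancer potential: a yeast strain altered in DNA damage repair is grown with compound, and reduced growth is quantified against vehicle controls.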

[8] = NCI Yeast Anticancer Drug Screen. Data for the sgs1 mgt1 strain (AID 161);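 further: 0% = growth of cultures given vehicle only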; conditions: S. cerevisiae sgs1 mgt1 strain, hits give high values
How it was run: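 Growth of a repair-deficient yeast mutant was monitored after compound treatment and expressed as inhibition relative to vehicle-treated cultures.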

[9] = NCI Yeast Anticancer Drug Screen. Data for the CLN2oe strain (AID 163);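 further: 0% = growth of vehicle-only control cultures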; conditions: S. cerevisiae CLN2oe strain, hits give high values
How it was run: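 Yeast cells carrying a defined cell-cycle control alteration were exposed to test compounds. Growth inhibition was scored against vehicle-treated control cultures.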

[10] = NCI Yeast Anticancer Drug Screen. Data for the cln2 rad14 strain (AID 165);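 further: 0% = growth equal to vehicle treated cultures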; conditions: S. cerevisiae cln2 rad14 strain, hits give high values
How it was run: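 Yeast carrying cln2 and rad14 alterations (cell cycle control and DNA damage repair) were exposed to compounds. Growth inhibition was measured against vehicle-treated controls.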

[11] = NCI Yeast Anticancer Drug Screen. Data for the bub3 strain (AID 167); conditions: S. cerevisiae bub3 mutant strain, hits give high values
How it was run: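 Screening used yeast with an engineered genetic alteration affecting cell cycle control. Compound-exposed cultures were compared with vehicle cultures, and reduced growth was taken as inhibition.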

[12] = NCI Yeast Anticancer Drug Screen. Data for the wt2 strain (AID 169);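 further: 0% = growth of vehicle-treated yeast cultures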; conditions: S. cerevisiae wt2 strain growth inhibition, hits give high values
How it was run: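 Yeast cells were exposed to test compounds, and growth inhibition was measured relative to vehicle-treated controls.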

[13] = NCI Yeast Anticancer Drug Screen. Data for the mlh1 strain (AID 171);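 further: 0% = growth of vehicle-treated control cultures of the same strain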; conditions: S. cerevisiae mlh1 strain growth inhibition, hits give high values
How it was run: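 Yeast carrying a defined genetic alteration in DNA damage repair or cell cycle control were exposed to test compounds. Growth inhibition was measured relative to vehicle-treated controls.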

[14] = NCI Yeast Anticancer Drug Screen. Data for the sgs1 strain (AID 173);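 further: 0% = growth of vehicle-only control cultures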; conditions: S. cerevisiae sgs1 mutant, hits give high values
How it was run: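 Yeast mutant strains carrying defined defects in DNA damage repair or cell cycle control were exposed to test compounds. Growth inhibition was scored against vehicle-treated controls.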

[15] = NCI Yeast Anticancer Drug Screen. Data for the mlh1 rad18 strain (AID 175); conditions: S. cerevisiae mlh1 rad18 strain growth inhibition, hits give high values
How it was run: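 Growth inhibition of the yeast strain was measured after compound exposure and expressed relative to vehicle-treated controls. The strain carries defined defects in DNA damage repair.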

[16] = NCI Yeast Anticancer Drug Screen. Data for the rad18 strain (AID 177); conditions: S. cerevisiae rad18 mutant growth inhibition, hits give high values
How it was run: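 Yeast carrying a defined DNA damage repair alteration were exposed to compounds. Growth inhibition was expressed relative to vehicle-treated controls.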

[17] = at 5.0 µM (retest, dose inferred, filed as 0.5)
[18] = at 50.0 µM (retest, dose inferred, filed as 5.0)

Measured: growth inhibition

Oc1[nH]c2ccccc2c1N=NC(=S)N1CCCCC1
active: [1]; at 33.0 µM 97% | [1]; at 100.0 µM 98% | [2]; at 33.0 µM 90% | [2]; at 100.0 µM 98% | [4]; at 33.0 µM 97% | [4]; at 100.0 µM 99% | [5]; at 33.0 µM 97% | [5]; [18] 99% | [5]; at 50.0 µM 75.5% | [5]; at 100.0 µM 98% | [6]; at 33.0 µM 97% | [6]; [18] 98% | [6]; at 50.0 µM 80.4% | [6]; at 100.0 µM 99% | [7]; at 33.0 µM 97% | [7]; at 100.0 µM 99% | [8]; [18] 99% | [8]; at 50.0 µM 87% | [9]; at 33.0 µM 98% | [9]; at 100.0 µM 99% | [10]; [18] 99% | [10]; at 50.0 µM 84.8% | [11]; at 33.0 µM 91% | [11]; [18] 99% | [11]; at 50.0 µM 90.3% | [11]; at 100.0 µM 96% | [12]; at 33.0 µM 94% | [12]; at 100.0 µM 99% | [13]; at 33.0 µM 96% | [13]; at 100.0 µM 98% | [14]; at 33.0 µM 99% | [14]; at 100.0 µM 99% | [15]; [18] 99% | [15]; at 50.0 µM 86.5% | [16]; at 33.0 µM 89% | [16]; at 100.0 µM 97%
inactive: [1]; at 1.2 µM 6% | [1]; at 3.7 µM 11% | [1]; at 11.0 µM 19% | [2]; at 1.2 µM -1% | [2]; at 3.7 µM 0% | [2]; at 11.0 µM 4% | [3]; at 1.2 µM 6% | [3]; at 3.7 µM 16% | [3]; at 11.0 µM 28% | [3]; at 33.0 µM 39% | [3]; at 100.0 µM 58% | [4]; at 1.2 µM 0% | [4]; at 3.7 µM 1% | [4]; at 11.0 µM 23% | [5]; at 1.2 µM 5% | [5]; at 3.7 µM 11% | [5]; [17] 11% | [5]; at 11.0 µM 13% | [6]; at 1.2 µM 4% | [6]; at 3.7 µM 6% | [6]; [17] 41% | [6]; at 11.0 µM 23% | [7]; at 1.2 µM 4% | [7]; at 3.7 µM -3% | [7]; at 11.0 µM 9% | [8]; [17] -8% | [9]; at 1.2 µM 2% | [9]; at 3.7 µM -4% | [9]; at 11.0 µM 20% | [10]; [17] 0% | [11]; at 1.2 µM -1% | [11]; at 3.7 µM 5% | [11]; [17] -18% | [11]; at 11.0 µM 15% | [12]; at 1.2 µM 5% | [12]; at 3.7 µM 6% | [12]; at 11.0 µM 13% | [13]; at 1.2 µM 4% | [13]; at 3.7 µM 4% | [13]; at 11.0 µM 16% | [14]; at 1.2 µM 14% | [14]; at 3.7 µM 16% | [14]; at 11.0 µM 28% | [15]; [17] 22% | [16]; at 1.2 µM 5% | [16]; at 3.7 µM 9% | [16]; at 11.0 µM 24%

O=C(Nc1ccc(Cl)cc1)Nc1nnc2nc(C(C(=O)c3cccc([N+](=O)[O-])c3Cl)c3nc4nnc(NC(=O)Nc5ccc(Cl)cc5)n4[nH]c3=O)c(=O)[nH]n12
active: [5]; at 50.0 µM 99.5% | [6]; at 50.0 µM 99.5% | [8]; at 50.0 µM 99% | [10]; at 50.0 µM 99.2% | [11]; at 50.0 µM 99.5% | [15]; at 50.0 µM 99.4%
inactive: [1]; at 1.2 µM 2% | [1]; at 3.7 µM 2% | [1]; at 11.0 µM 2% | [1]; at 33.0 µM 4% | [1]; at 100.0 µM 52% | [2]; at 1.2 µM 1% | [2]; at 3.7 µM 1% | [2]; at 11.0 µM 3% | [2]; at 33.0 µM -1% | [2]; at 100.0 µM 30% | [3]; at 1.2 µM 4% | [3]; at 3.7 µM 5% | [3]; at 11.0 µM 8% | [3]; at 33.0 µM 23% | [3]; at 100.0 µM 29% | [4]; at 1.2 µM 0% | [4]; at 3.7 µM 1% | [4]; at 11.0 µM 0% | [4]; at 33.0 µM 15% | [4]; at 100.0 µM 47% | [5]; at 1.2 µM 1% | [5]; at 3.7 µM 0% | [5]; [17] -12% | [5]; at 11.0 µM 2% | [5]; at 33.0 µM 2% | [5]; [18] 10% | [5]; at 100.0 µM 31% | [6]; at 1.2 µM -4% | [6]; at 3.7 µM -2% | [6]; [17] -2% | [6]; at 11.0 µM -12% | [6]; at 33.0 µM 0% | [6]; [18] 10% | [6]; at 100.0 µM 68% | [7]; at 1.2 µM 0% | [7]; at 3.7 µM -3% | [7]; at 11.0 µM 0% | [7]; at 33.0 µM 1% | [7]; at 100.0 µM 56% | [8]; [17] 2% | [8]; [18] 28% | [9]; at 1.2 µM -6% | [9]; at 3.7 µM -8% | [9]; at 11.0 µM -5% | [9]; at 33.0 µM -12% | [9]; at 100.0 µM 37% | [10]; [17] -8% | [10]; [18] 14% | [11]; at 1.2 µM -5% | [11]; at 3.7 µM -5% | [11]; [17] -22% | [11]; at 11.0 µM -7% | [11]; at 33.0 µM -8% | [11]; [18] 22% | [11]; at 100.0 µM 64% | [12]; at 1.2 µM -1% | [12]; at 3.7 µM -2% | [12]; at 11.0 µM -2% | [12]; at 33.0 µM -2% | [12]; at 100.0 µM 32% | [13]; at 1.2 µM 1% | [13]; at 3.7 µM -2% | [13]; at 11.0 µM 2% | [13]; at 33.0 µM -1% | [13]; at 100.0 µM 35% | [14]; at 1.2 µM -1% | [14]; at 3.7 µM 0% | [14]; at 11.0 µM -2% | [14]; at 33.0 µM 1% | [14]; at 100.0 µM 60% | [15]; [17] -20% | [15]; [18] 55% | [16]; at 1.2 µM -1% | [16]; at 3.7 µM -3% | [16]; at 11.0 µM -12% | [16]; at 33.0 µM -2% | [16]; at 100.0 µM 45%
